Activity calls are given as the source filed them.
What was measured:
Albumin (Bos taurus) = Albumin (Bos taurus) (UniProt P02769); test: compounds binding labelled BSA control protein – biochemical, small-molecule microarray, Alexa647 label, 635/667 nm fluorescence, artefact control for SMM control protein annotation, profiling panel (AID 1118); conditions: BSA-A647 binding, fluorescence 635 nm, higher = more signal;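 also: score merges 667 nm emission intensity and signal-to-noise per printed compound spot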
Chain of Albumin (Bos taurus) (P02769 whole entry, looked up): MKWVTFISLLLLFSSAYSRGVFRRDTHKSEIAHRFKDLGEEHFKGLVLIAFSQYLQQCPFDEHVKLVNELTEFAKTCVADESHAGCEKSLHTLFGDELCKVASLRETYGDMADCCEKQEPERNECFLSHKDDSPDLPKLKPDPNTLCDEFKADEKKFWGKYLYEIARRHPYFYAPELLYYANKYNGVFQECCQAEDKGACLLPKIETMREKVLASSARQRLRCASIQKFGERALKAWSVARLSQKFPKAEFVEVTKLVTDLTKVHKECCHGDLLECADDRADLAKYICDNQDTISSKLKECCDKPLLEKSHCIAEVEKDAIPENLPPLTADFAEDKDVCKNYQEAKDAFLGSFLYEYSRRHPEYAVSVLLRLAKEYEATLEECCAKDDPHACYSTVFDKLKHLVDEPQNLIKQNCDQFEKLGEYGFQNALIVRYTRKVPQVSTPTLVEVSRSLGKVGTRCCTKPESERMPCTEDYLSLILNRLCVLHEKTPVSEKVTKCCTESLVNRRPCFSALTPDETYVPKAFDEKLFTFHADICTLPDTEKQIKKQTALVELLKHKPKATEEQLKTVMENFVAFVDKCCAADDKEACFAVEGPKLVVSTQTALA

[1] = probe aXIP binding to arrayed compounds – biochemical, NeuroSMM set, 635/667 nm fluorescence, primary screen (AID 1119); conditions: small-molecule microarray, higher = more signal, called active from +8 up or from −8 down;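 also: probe is the protein aXip251-270 applied at 1 µg/mL to compound-printed slides; binding of probe to printed compounds measured as 667 nm fluorescence plus signal to noise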
[2] = probe aNOTCH3 binding on compound microarray – biochemical, small-molecule microarray, 635/667 nm fluorescence, primary screen (AID 1120); conditions: higher = more signal;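 also: probe is a biotin-tagged antibody raised against NOTCH3 rather than NOTCH3 protein; score merges spot fluorescence near 667 nm with spot signal to noise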
[3] = probe aNOTCH2 binding on compound microarray – biochemical, small-molecule microarray, 635/667 nm fluorescence, primary screen (AID 1121); conditions: higher = more signal;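 also: score merges feature fluorescence read at 667 nm with its signal to noise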
[4] = target: Carbonic anhydrase 2 (Homo sapiens) (UniProt P00918); test: compounds binding carbonic anhydrase 2 – biochemical, small-molecule microarray, Alexa647-labelled CAII, profiling panel (AID 1122); conditions: CAII-A647 binding fluorescence, higher = more signal
[5] = COS7 lysate on small-molecule microarray, probe aHis, 635 nm (AID 1123); conditions: COS7 cell lysate, fluorescence, higher = more signal;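 also: z-score combines 667nm fluorescence intensity with signal-to-noise per printed compound spot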
[6] = probe aLAP1 signal on lysate-treated microarray – cell lysate, small-molecule microarray, COS7 lysate, primary screen (AID 1124); conditions: probe aLAP1, fluorescence, higher = more signal;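 also: lysate comes from COS7 cells expressing LAP1 and is applied at 0.3 µg/mL; score merges spot fluorescence near 667 nm with signal-to-noise over triplicate slides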
Sam68 (KHDRBS1) = test: compounds binding KHDRBS1 protein – biochemical, small-molecule microarray, 635 nm fluorescence, primary screen (AID 1125); conditions: higher = more signal;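 also: score merges 667 nm channel intensity with signal to noise over triplicate slides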
[7] = system: Chordin-like protein 2 (CHRDL2); test: compounds binding chordin-like 2 – biochemical, small-molecule microarray, 635 nm fluorescence, primary screen (AID 1126); conditions: fluorescence 635 nm, higher = more signal;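 also: printed compound slides probed with Chrdl2 protein at 4 µg/mL for 1 h at 4 C; score merges 667 nm emission intensity with signal to noise over three replicate slides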
[8] = target: Concanavalin-A (Canavalia ensiformis) (UniProt P02866); test: compounds binding concanavalin A lectin – biochemical, small-molecule microarray, Alexa647 label, 635 nm, artefact control for SMM control protein annotation, primary screen (AID 1127); conditions: ConA-A647 binding fluorescence, higher = more signal;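 also: z combines 667 nm emission intensity with signal-to-noise across three replicate slides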
Chain of Concanavalin-A (Canavalia ensiformis) (P02866 whole entry, looked up): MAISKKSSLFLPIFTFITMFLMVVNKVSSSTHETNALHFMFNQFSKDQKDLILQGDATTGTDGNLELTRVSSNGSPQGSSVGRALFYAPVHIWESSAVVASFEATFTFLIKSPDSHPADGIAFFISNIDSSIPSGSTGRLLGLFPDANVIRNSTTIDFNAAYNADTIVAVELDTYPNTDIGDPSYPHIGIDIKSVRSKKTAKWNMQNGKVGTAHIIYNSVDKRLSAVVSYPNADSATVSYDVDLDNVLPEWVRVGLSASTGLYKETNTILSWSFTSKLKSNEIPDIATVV

SMILES | composite z-score (Albumin (Bos taurus)) | composite Z-score [1] | composite z-score [2] | composite z-score [3] | composite z-score [4] | composite z-score [5] | composite z-score [6] | composite z-score (Sam68 (KHDRBS1)) | composite z-score [7] | composite z-score [8]
C=C(CCCC)/C(=C/C[C@H](OC(C)=O)c1ccccc1OCCO)c1cnc2ccccc2c1 | 0.553 | 0.282 (inactive) | -0.12 | -0.173 | 0.5 | 0.376 | 0.0282 | 0.8 | 0.77 | 0.706
[N-]=[N+]=Nc1ccccc1C[C@]1(C(=O)NCC(O)CO)N=C(c2ccc(OCCCO)cc2)O[C@H]1c1ccccc1 (stereo not given in full) | 0.927 | 0.102 (inactive) | 0.298 | -0.14 | 0.629 | 2.83 | 0.132 | 1.09 | -1.5 | 0.197
COCCCNC(=O)[C@@]1(CCS(=O)(=O)c2ccccc2)N=C(c2ccc(OCCCO)cc2)O[C@H]1c1ccccc1N=[N+]=[N-] | 0.955 | 0.164 (inactive) | 0.307 | -0.0316 | 0.695 | 3.05 | 0.743 | 1.3 | -0.154 | 1.07
C=CCNC(=O)[C@@H]1[C@H]2C(=O)O[C@H](c3ccccc3)[C@H](c3ccccc3)N2[C@H](c2ccc(OCCO)cc2)[C@@]12C(=O)N(C(=O)OCCOC)c1ccc(C#CCNC(N)=O)cc12 | -0.178 | 0.0253 (inactive) | 0.163 | -0.0632 | 0.513 | 1.02 | 0.662 | 1.3 | 0.305 | 1.1
CN1C(=O)C2C=CC(C(O)c3ccccc3)N(N3CCCCC3)C2C1=O (stereo not given) | 0.988 | -0.123 (inactive) | 0.237 | 0.0521 | 0.846 | 2.37 | 0.676 | 1.02 | -0.409 | 0.872
C=C(C)[C@@H]1CC=C(C(O)C2C=CC3C(=O)NC(=O)C3N2Nc2ccc(Cl)cc2Cl)CC1 (stereo not given in full) | 1 | 0.114 (inactive) | 0.0221 | 0.0032 | 0.708 | 2 | 0.708 | 1.31 | 0.41 | 1.11
O=C1O[C@@H](c2ccccc2)[C@@H](c2ccccc2)N2[C@@H](c3ccc(OCCO)cc3)[C@]3(C(=O)Nc4ccc(C#CC5=CCCCC5)cc43)[C@@H](C(=O)N3CCCCCCC3)[C@H]12 | 0.425 | 4.13 (inactive) | 1.87 | 0.988 | 0.776 | 3.59 | 1.6 | 1.28 | 1.42 | 1.13
NC(=O)NCC#Cc1ccc2c(c1)[C@]1(C(=O)N2)[C@H](C(=O)O)[C@H]2C(=O)O[C@H](c3ccccc3)[C@H](c3ccccc3)N2[C@@H]1c1ccc(O)cc1 | 0.424 | 0.116 (inactive) | 0.207 | 0.314 | 0.205 | 0.361 | -0.464 | 0.102 | 0.265 | 0.888
COC(=O)c1c(CC[C@@H](CO)NC(=O)N[C@@H](Cc2ccccc2)Cn2cc(-c3ccccn3)nn2)oc(C(=O)N2CCOCC2)c1C(=O)OC | 0.15 | 0.255 (inactive) | 0.0562 | -0.0928 | 0.696 | 0.0795 | -0.425 | -0.23 | -0.488 | -0.376
C#CCN1[C@H](/C=C/C2CC2)[C@H](Cc2ccccc2)OC(=O)[C@@H]1Cc1ccccc1 | -0.159 | -0.95 (inactive) | -0.124 | -0.0759 | 0.2 | 0.24 | 0.092 | 0.257 | 0.509 | 0.0816
COC(=O)c1c2oc(c1C(=O)OC)C(=O)N[C@@H](C(C)C)Cn1cc(nn1)C1(CCCCC1)NC(=O)N[C@H](CO)CC2 | -0.0901 | -0.203 (inactive) | -0.122 | -0.0761 | 0.828 | 1.18 | -0.0841 | 0.194 | 0.199 | 0.689
CCCCN1CC=CC23O[C@@H]4/C=C\CCCOC(=O)C4[C@H]2C(=O)N(CCCO)[C@@H]3C1=O (stereo not given in full) | -0.314 | 0.949 (inactive) | -0.229 | -0.18 | 0.939 | 1.28 | 1.82 | -0.158 | -0.824 | -1.4
NC(=O)[C@@H]1[C@H]2C(=O)O[C@H](c3ccccc3)[C@H](c3ccccc3)N2[C@H](c2ccc(OCCO)cc2)[C@@]12C(=O)Nc1ccc(C#CC3=CCCCC3)cc12 | 0.768 | 2.02 (inactive) | -0.0665 | 0.0086 | 0.647 | 0.558 | 0.0971 | 1.32 | 0.463 | 1.09
O=C1C2C=CC(C(O)c3cc(C(F)(F)F)cc(C(F)(F)F)c3)N(Nc3ccccc3)C2C(=O)N1c1ccccc1 (stereo not given) | -0.0814 | 0.837 (inactive) | 0.0435 | -0.101 | 0.723 | 2.51 | -0.233 | 1.04 | -0.357 | -0.236
C=C(/C(=C/C[C@H](OC(=O)c1ccncc1)c1ccc(OCCO)cc1)c1cc(C(=O)OC)ccc1OC)C(C)C | 0.605 | -0.0856 (inactive) | -0.0362 | -0.135 | 0.514 | 1.15 | 0.284 | 0.516 | -0.0985 | 0.985
O=C1C2C=CC(C(O)COCc3ccccc3)N(Nc3ccc([N+](=O)[O-])cc3)C2C(=O)N1c1ccccc1 (stereo not given) | 0.734 | 0.845 (inactive) | 0.271 | 0.0449 | 0.766 | 2.9 | 0.143 | 1.31 | 0.412 | 0.519
CC(C)CN1C(=O)[C@@]2(c3ccc([N+](=O)[O-])cc3)CC(=O)N(C3CCCCC3)[C@@H]2c2ccc(CO)cc21 | -0.124 | 0.659 (inactive) | -0.357 | -0.0241 | 0.77 | -0.335 | 0.73 | -0.859 | -1.91 | -0.895
C=CCN1C(=O)[C@]2(Cc3ccccc3)N=C(c3ccc(OCCCO)cc3)O[C@@H]2c2ccccc21 | -0.591 | -0.452 (inactive) | 0.143 | -0.0029 | 0.414 | 2.79 | -0.0869 | 1.3 | 0.997 | 0.911
O=C1OCCC=C[C@H]2OC34C=CCN(CCN5CCOCC5)C(=O)[C@H]3N(CCCCCO)C(=O)[C@@H]4C12 (stereo not given in full) | 0.953 | -0.88 (inactive) | -0.152 | -0.203 | 0.848 | 2.4 | 1.48 | 0.913 | 0.355 | 0.935
CC#CC(=O)Oc1ccc(Br)cc1C=CC(=O)OCC | -0.107 | 1.39 (inactive) | 0.144 | -0.0529 | 0.18 | 0.942 | 0.158 | 0.582 | 0.103 | 0.269
CC(C)OC(=O)C=C1C[C@@H](c2cccc(Cl)c2)O[C@@H](c2cccc(Cl)c2)O1 | 0.466 | 0.806 (inactive) | -0.137 | 0.0234 | 0.299 | 1.68 | 0.484 | -0.296 | -0.579 | 0.99

— PubChem BioAssay
